# The source made the active and inactive calls. Calls come from the whole dose curve; as a rule, active = well fitted activation curve with a large enough effect in the repeat runs; inconclusive = weak or mixed curves; inactive = flat fitted curve, though single readings scatter.
# Assay: A CellTox Green Cytotoxicity Assay to monitor cytotoxicity in HepG2 cells - 0 hour (AID 1224882); note: nearly all actives have a fitted effect of over 35% in size
# Conditions: CellTox Green fluorescence; series mostly up to 76.8 µM; cytotoxicity: at the top concentration
# Description: National Center for Advancing Translational Sciences [NCATS]
# NIH Chemical Genomics Center [NCGC]
# U.S. Environmental Protection Agency [EPA]
# National Institutes of Environmental Health Sciences [NIEHS]
# National Toxicology Program [NTP]
# Cell-based models are critical for drug discovery. Determining the natural cytotoxic effects resulting from test compounds is an essential research activity. A CellTox Green Cytotoxicity Assay to monitor cytotoxicity in real time of continues cell culture during 40 hours of the compound treatment was used to screen Tox21 10K library compounds in HepG2 cells. CellTox Green Cytotoxicity Assay is a nonlytic, homogeneous, biofluorescent method to measure cytotoxicity in cell culture after experimental manipulation. The assay system uses a proprietary asymmetric cyanine dye that is excluded from viable cells but preferentially stains the dead cell's DNA. […] Viable cells produce no appreciable increases in fluorescence. Therefore, the fluorescence signal produced by the binding interaction with dead cell DNA is proportional to cytotoxicity.
# The mixture of HepG2 cell suspension and reagents were dispensed at 600cells/6 ul/well in 1536-well tissue culture treated black solid bottom plates using a Multidrop dispenser. After the assay plates were incubated at a 37 C/5% CO2 incubator for 5 hours, 23 nL of compounds dissolved in DMSO, positive and negative controls was transferred to the assay plate by a pintool work station. The plates were incubated at 37 C for 40 hours. The fluorescence intensity were measured at 0h, 8h, 16h, 24h, 32h and 40h time points using ViewLux plate reader during compound treatment.
# % is set by controls: 0 for no effect and ±100 for the full control effect; potency is the fitted concentration of half-maximal effect.
SMILES,cytotoxicity,Potency
CC(O)C#N (stereo not given),-0.621% (inactive),–
COC(=O)N(C(=O)N1COC2(C(=O)OC)Cc3cc(Cl)ccc3C2=N1)c1ccc(OC(F)(F)F)cc1 (stereo not given),-11.7% [at 35.3 µM] (inactive),–
CC1CCC(C(C)C)C(OC(=O)c2ccccc2N)C1 (stereo not given),-0.864% (inactive),–
Fc1ccc(Oc2ccnc3cc(Cl)cc(Cl)c23)cc1,2.13% (inactive),–
CC(C)Oc1cccc(NC(=O)c2ccccc2C(F)(F)F)c1,–,49 µM (active)
COc1ccc(/C(=C/C(=O)N2CCOCC2)c2ccc(Cl)cc2)cc1OC,0.807% (inactive),–
C1CCC2CCCCC2C1 (stereo not given),-11.5% (inactive),–
NC(=O)c1ccc(N)nc1,0.361% (inactive),–
CCS(=O)(=O)c1cccnc1S(=O)(=O)NC(=O)Nc1nc(OC)cc(OC)n1,6.01% (inactive),–
CC1(C)[C@H](C(=O)O[C@H](C#N)c2cccc(Oc3ccccc3)c2)[C@@H]1/C=C(\Cl)C(F)(F)F,–,inactive
CC(C)(C)OO,-0.0759% (inactive),–
CCCCCCCCCCCCCCCC[N+](C)(C)C,–,inactive
CC(=O)[O-].CC(=O)[O-].O.O.[Cd+2],-8.32% (inactive),–
[CH3][Hg][Cl],4.13% (inactive),–
Clc1ccc(CSC(Cn2ccnc2)c2ccc(Cl)cc2Cl)cc1 (stereo not given),-7.89% [at 35.3 µM] (inactive),–
COC(=O)N(C(=O)N1CO[C@@]2(C(=O)OC)Cc3cc(Cl)ccc3C2=N1)c1ccc(OC(F)(F)F)cc1,4.82% (inactive),–
Nc1ccc(Sc2ccc(N)cc2)cc1,-1.74% (inactive),–
CC(Cl)CN(C)C (stereo not given),-10.5% (inactive),–
CCC(C)(C)C(=O)OC1=C(c2ccc(Cl)cc2Cl)C(=O)OC12CCCCC2,0.761% (inactive),–
CC(C)(C)c1cc([N+](=O)[O-])cc(C(C)(C)C)c1O,-2.19% (inactive),–

SMILES,cytotoxicity,Potency
OC(Cc1ccccc1Cl)(Cn1cncn1)C1(Cl)CC1 (stereo not given),-14.2% (inactive),–
COc1cccc(C(=O)CCN[C@@H](C)[C@H](O)c2ccccc2)c1,-26.9% [at 35.3 µM] (inactive),–
ClC1=C(Cl)[C@]2(Cl)[C@@H]3[C@@H](Cl)[C@H](Cl)C[C@@H]3[C@@]1(Cl)C2(Cl)Cl,-2.02% (inactive),–
Cc1cccc(OP(=O)(Oc2cccc(C)c2)Oc2cccc(C)c2)c1,-4.52% (inactive),–
O=C(CBr)c1ccc(O)cc1,-2.06% (inactive),–
CCCCOP(=O)(CCCC)OCCCC,-10.2% (inactive),–
O=C1c2ccccc2C(=O)C1C(=O)C(c1ccccc1)c1ccc(Cl)cc1 (stereo not given),8.96% (inactive),–
CCCCCCCCCCBr,4.8% (inactive),–
Nc1ccccc1C(=O)Oc1ccc2ccccc2c1,12.1% (inactive),–
CCCCCCCCCCCCCCC(Br)C(=O)O (stereo not given),-6.03% (inactive),–
ClCCN1CCOCC1,-6.53% (inactive),–
Cc1c(Cl)c(=O)oc2cc(OP(=O)(OCCCl)OCCCl)ccc12,2.5% [at 35.3 µM] (inactive),–
c1ccc(Nc2ccc3ccccc3c2)cc1,–,inactive
O=c1oc2ccccc2c(O)c1Cc1c(O)c2ccccc2oc1=O,-0.902% [at 35.3 µM] (inactive),–
CC(C)OC(=O)C(O)(c1ccc(Cl)cc1)c1ccc(Cl)cc1,2.19% (inactive),–
N#CC(Cl)Cl,–,1.51 µM (active)
CCOCCOC(C)=O,-0.741% (inactive),–
CC[C@H]1C[C@@H]2C[C@H]3c4[nH]c5ccc(OC)cc5c4CCN(C2)[C@@H]13,-7.19% (inactive),–
Oc1ccc(C2(c3ccc(O)cc3)c3ccccc3-c3ccccc32)cc1,1.66% (inactive),–
Nc1c(Oc2ccccc2)cc(O)c2c1C(=O)c1ccccc1C2=O,-4.6% [at 35.3 µM] (inactive),–
